For experiment [1], the target named is PGR (gene 5241) (UniProt P06401). As to the kind of experiment: TOX21_PR_BLA_Followup_Agonist_ratio: Tox21 HEK293 Progesterone Receptor (PR) Agonism Beta-lactamase Follow-Up Assay, Ratio (AID 2283933). A digest of the protocol:
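HEK293T PR-UAS-bla, 2% CS-FBS; 6 hr preincubation, cpd/DMSO pinned, 16 hr 37C/5% CO2; LiveBLAzer B/G 2 hr RT; FRET ch2/ch1 ratio, agonist direction vs DMSO. Viability by CellTiter-Glo in same wells.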

Experiment [2] in a line: TOX21_PR_BLA_Followup_Agonist_viability: Viability Assessment in the Tox21 HEK293 Progesterone Receptor (PR) Agonism Beta-lactamase Follow-Up Assay (AID 2283935).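 Also: signal loss means lower viability so actives are cytotoxic.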 The method in brief:
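HEK293T PR-UAS-bla, 3,000 cells/well, 2% CS-FBS; 6 hr pre-incubation; cpd in DMSO, 16 hr 37C; LiveBLAzer 2 hr RT, then CellTiter-Glo 30 min RT, luminescence. Decrease = lost viability.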

Experiment [3] is described as follows: TOX21_PR_BLA_Followup_Antagonist_viability: Viability Assessment in the Tox21 HEK293 Progesterone Receptor (PR) Antagonism Beta-lactamase Follow-Up Assay (AID 2283936).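 Also: hits lower the luminescence signal meaning cytotoxicity.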 The method in brief:
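PR-UAS-bla HEK293T cells (3,000/well, 2% charcoal-stripped FBS) given compound plus R5020 agonist, 16 h at 37C. CellTiter-Glo added after bla read, 30 min at room temperature; luminescence loss indicates cytotoxicity.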

For experiment [4], the target named is PGR (gene 5241) (UniProt P06401). As to the kind of experiment: TOX21_PR_LUC_Followup_Agonist: Tox21 HEK293 Progesterone Receptor (PR) Agonism Luciferase Follow-Up Assay (AID 2283937; active = hit-call score of the fitted dose curve at least 0.9, where 1 is the maximum; inactive = score below 0.9). A digest of the protocol:
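Cells: HEK293-PR-A-luc, 3,000/well, 10% charcoal-stripped FBS assay medium. Compound added after 5 h; 16 h, 37C, 0% CO2. ONE-Glo luciferase, luminescence. Positive fit vs DMSO.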

For experiment [5] the target is unchanged. Description: TOX21_PR_LUC_Followup_Antagonist: Tox21 HEK293 Progesterone Receptor (PR) Antagonism Luciferase Follow-Up Assay (AID 2283938).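 Also: curve fitted upward as signal gain over DMSO baseline despite antagonist label.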 A digest of the protocol: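 Cells are grown 5 days in charcoal-stripped-FBS assay medium, plated, left 5 h, then dosed with compound and incubated 16 h. ONE-Glo reagent is added and luminescence read after 30 min.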

Experiment [6] in a line: TOX21_PR_LUC_Followup_Antagonist_viability: Viability Assessment in the Tox21 HEK293 Progesterone Receptor (PR) Antagonism Luciferase Follow-Up Assay (AID 2283940). A digest of the protocol:
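Multiplexed viability counter-screen: after 5 days in charcoal-stripped-FBS medium, HEK293-PR-A-luc cells are plated, pinned with DMSO-dissolved compounds for 16 h at 37C, and ATP content is quantified luminescently via CellTiter-Glo.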

The target of experiment [7] is T1, Thyroid hormone receptor alpha (Rattus norvegicus) + Thyroid hormone receptor beta (Rattus norvegicus) (UniProt P18113+P63059). Description: TOX21_TR_LUC_GH3_Agonist_Followup: Tox21 GH3 Thyroid Hormone Receptor Agonism Luciferase Follow-Up Assay (AID 2283939). A digest of the protocol:
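Rat GH3 cells (1,500/well) in serum-free assay medium, treated with 15-point series, 92 uM to 5 nM final, for 24 h at 37C. Luciferase via ONE-Glo luminescence; gain of signal fitted against DMSO, T3 positive control.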

In experiment [8] the target is THRA (gene 7067) (UniProt P10827). Description: TOX21_TRA_COA_Agonist_Followup_ratio: Tox21 Thyroid Hormone Receptor alpha Agonism through Coactivator Recruitment Follow-Up Assay, Ratio (AID 2283948; active = hit-call score of the fitted dose curve at least 0.9, where 1 is the maximum; inactive = score below 0.9). A digest of the protocol:
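Follow-up specificity assay in which TRα ligand-binding domain, expressed as a GST fusion, recruits a fluorescein-labelled SRC-2 peptide. Energy transfer from a terbium anti-GST antibody gives the acceptor/donor ratio, fitted upward relative to DMSO.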

In experiment [9] the target is THRB (gene 7068) (UniProt P10828). Description: TOX21_TRB_COA_Agonist_Followup_ratio: Tox21 Thyroid Hormone Receptor beta Agonism through Coactivator Recruitment Follow-Up Assay, Ratio (AID 2283963; active = hit-call score of the fitted dose curve at least 0.9, where 1 is the maximum; inactive = score below 0.9). The method in brief:
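GST-TRb LBD 5.0 nM + 0.10% BSA + cpd; add fluorescein-SRC-2 200 nM / Tb anti-GST Ab 2 nM; TR-FRET ex 340, em 520:495; norm DMSO 0%, T3 100%.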

The target of experiment [10] is Retinoic acid receptor RXR-alpha (Homo sapiens) (UniProt P19793). As to the kind of experiment: TOX21_TR_RXR_BLA_Agonist_Followup_ratio: Tox21 Thyroid Hormone Receptor beta Retinoid X Receptor alpha (RXRa) Agonism Beta-lactamase (BLA) Follow-Up Assay, Ratio (AID 2283968). The method in brief:
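HEK293T RXRa-bla, qHTS; cpd 11-pt conc. in triplicate, 16 h 37C/5% CO2; CCF4-AM 2 h RT; ratio 460:530 nm; agonist direction vs DMSO; 9-cis retinoic acid as positive control.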

Experiment [11] is described as follows: TOX21_TR_RXR_BLA_Agonist_Followup_viability: Viability Assessment in the Tox21 Thyroid Hormone Receptor beta Retinoid X Receptor alpha (RXRa) Agonism Beta-lactamase (BLA) Follow-Up Assay (AID 2283970). A digest of the protocol:
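Cells: HEK293T RXRa-UAS-bla, 2,500/well; medium phenol red-free DMEM + 2% charcoal-stripped FBS; 16h, 37C/5% CO2; qHTS concentration series. Read: CellTiter-Glo luminescence (ATP); bidirectional fit, DMSO = baseline.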

The target in experiment [12] is T1, Thyroid hormone receptor alpha (Rattus norvegicus) + Thyroid hormone receptor beta (Rattus norvegicus). As to the kind of experiment: TOX21_TR_LUC_GH3_Antagonist_Followup: Tox21 GH3 Thyroid Hormone Receptor Antagonism Luciferase Follow-Up Assay (AID 2283942). The method in brief: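 Rat pituitary GH3 cells with a TRα/TRβ-driven luciferase reporter, 5 h attachment, then 15 concentrations (92 uM to 5nM final) plus 1.0 nM T3 agonist, 24 h at 37C/5% CO2. ONE-Glo luminescence; signal change fitted against DMSO baseline.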

Experiment [13] has as its target THRA (gene 7067) (UniProt P10827). As to the kind of experiment: TOX21_TRA_COA_Antagonist_Followup_ratio: Tox21 Thyroid Hormone Receptor alpha Antagonism through Coactivator Recruitment Follow-Up Assay, Ratio (AID 2283953). The method in brief: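 520:495 nm emission ratio (excitation 340 nm) reports fluorescein-SRC-2 peptide recruitment to GST-TRα LBD by TR-FRET with Tb anti-GST antibody. Values were normalized to DMSO (0%) and T3 control wells (100%); loss of signal indicated antagonism.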

For experiment [14], the target named is THRB (gene 7068) (UniProt P10828). As to the kind of experiment: TOX21_TRB_BLA_Antagonist_Followup_ratio: Tox21 Thyroid Hormone Receptor beta Antagonism Beta-lactamase (BLA) Follow-Up Assay, Ratio (AID 2283958). The method in brief: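 HEK293T TRb-bla (GAL4 DBD + hTRβ LBD), 2% cs-FBS phenol red-free DMEM, 5 h attach; cpds 11-pt triplicate, 18 h 37C; CCF4-AM 2 h RT; 460/530 ratio vs DMSO; CellTiter-Glo viability same wells.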
Chain of THRB (gene 7068) (P10828 whole entry, looked up, the tested form may be a part): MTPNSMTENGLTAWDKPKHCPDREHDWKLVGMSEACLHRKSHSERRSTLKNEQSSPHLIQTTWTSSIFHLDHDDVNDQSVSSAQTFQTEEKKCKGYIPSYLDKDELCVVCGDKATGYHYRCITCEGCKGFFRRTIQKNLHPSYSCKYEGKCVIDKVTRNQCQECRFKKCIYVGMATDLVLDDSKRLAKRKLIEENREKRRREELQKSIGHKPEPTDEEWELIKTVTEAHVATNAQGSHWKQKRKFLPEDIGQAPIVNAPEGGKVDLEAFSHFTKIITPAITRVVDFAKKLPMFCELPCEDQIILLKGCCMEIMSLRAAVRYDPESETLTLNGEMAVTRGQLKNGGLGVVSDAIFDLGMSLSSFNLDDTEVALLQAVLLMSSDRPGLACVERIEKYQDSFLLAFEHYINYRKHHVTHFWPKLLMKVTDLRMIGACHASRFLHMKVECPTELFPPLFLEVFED

A short description of experiment [15]: TOX21_TRB_BLA_Antagonist_Followup_viability: Viability Assessment in the Tox21 Thyroid Hormone Receptor beta Antagonism Beta-lactamase (BLA) Follow-Up Assay (AID 2283961). The method in brief: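 TRβ-bla HEK293T (human TRβ LBD fused to GAL4 DBD), 3,000 cells/well, 2% charcoal-stripped FBS, phenol red-free medium; 18 h compound exposure, 37C; CellTiter-Glo 30 min RT; luminescence, loss-of-signal readout.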

For experiment [16], the target named is THRB (gene 7068) (UniProt P10828). As to the kind of experiment: TOX21_TRB_COA_Antagonist_Followup_ratio: Tox21 Thyroid Hormone Receptor beta Antagonism through Coactivator Recruitment Follow-Up Assay, Ratio (AID 2283967). The method in brief: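 Cell-free TR-FRET coactivator recruitment with GST-tagged TRβ LBD (5.0 nM) and fluorescein-labeled SRC-2 peptide (200 nM) detected by terbium anti-GST antibody (2 nM). The 520:495 nm emission ratio was normalized to DMSO (0%) and T3 (100%).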

Experiment [17] has as its target Retinoic acid receptor RXR-alpha (Homo sapiens) (UniProt P19793). Description: TOX21_TR_RXR_BLA_Antagonist_Followup_ratio: Tox21 Thyroid Hormone Receptor beta Retinoid X Receptor alpha (RXRa) Antagonism Beta-lactamase (BLA) Follow-Up Assay, Ratio (AID 2283972). A digest of the protocol: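 HEK293T RXRa-bla, 2% charcoal-stripped FBS medium, 16 h compound exposure at 37C, qHTS 11 conc x3. CCF4 FRET ratio ch2/ch1 (460:530), DMSO = baseline, loss-of-signal fit.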

A short description of experiment [18]: TOX21_TR_RXR_BLA_Antagonist_Followup_viability: Viability Assessment in the Tox21 Thyroid Hormone Receptor beta Retinoid X Receptor alpha (RXRa) Antagonism Beta-lactamase (BLA) Follow-Up Assay (AID 2283979). The method in brief:
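RXRa-UAS-bla HEK293T cells seeded 2,500/well in phenol red-free DMEM with 2% charcoal-stripped FBS, attached 5 h, then exposed to compounds at 11 concentrations in triplicate for 16 h at 37C/5% CO2. Viability read by CellTiter-Glo ATP luminescence; bidirectional fit versus DMSO.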

The nature of experiment [19]: CCTE_Harrill_HTTr_Viability_MCF7: CCTE's 6-hour Cell Viability Assessment for the High-Throughput Transcriptomics (HTTr) Platform, in MCF-7 cells cultured in DMEM + 10% fetal bovine serum, Harrill Lab (AID 2284010; active = hit-call score of the fitted dose curve at least 0.9, where 1 is the maximum; inactive = score below 0.9). A digest of the protocol: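 Cells were dosed with chemicals in an eight-point dilution series, imaged 6 hours later for propidium iodide uptake, and the endpoint was analyzed by bidirectional fitting against DMSO as negative control.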

A short description of experiment [20]: CCTE_Harrill_HTTr_Apoptosis_MCF7: CCTE's 6-hour Apoptosis Assessment for the High-Throughput Transcriptomics (HTTr) Platform, in MCF-7 cells cultured in DMEM + 10% fetal bovine serum, Harrill Lab (AID 2284011; active = hit-call score of the fitted dose curve at least 0.9, where 1 is the maximum; inactive = score below 0.9). The method in brief:
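MCF-7 (DMEM + 10% FBS), 384-well; 8-pt dilution series, 6 h chemical exposure; caspase-3/7 activation via CellEvent Caspase 3/7 Green, HCI; bidirectional fit vs DMSO.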

A short description of experiment [21]: CCTE_Harrill_HTTr_CellCount_MCF7: CCTE's Cell Proliferation Assessment for the High-Throughput Transcriptomics (HTTr) Platform, Harrill Lab (AID 2284012).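 Also: cells exposed to compound for six hours; intended direction is loss of nuclei count meaning fewer cells.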 The method in brief: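 Chemicals in eight-point dilution series are added to MCF-7 cells for six hours, nuclei are stained with Hoechst and imaged, and per-well nuclei counts are fitted in both directions relative to DMSO controls.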

Results filed as inconclusive are left out. Active and inactive are the calls of the source. The calls were made as follows, unless noted: active = hit-call score of the fitted dose curve at least 0.9, where 1 is the maximum; inconclusive = response in the unintended direction; inactive = score below 0.9.

Chain of PGR (gene 5241) (P06401 whole entry, looked up): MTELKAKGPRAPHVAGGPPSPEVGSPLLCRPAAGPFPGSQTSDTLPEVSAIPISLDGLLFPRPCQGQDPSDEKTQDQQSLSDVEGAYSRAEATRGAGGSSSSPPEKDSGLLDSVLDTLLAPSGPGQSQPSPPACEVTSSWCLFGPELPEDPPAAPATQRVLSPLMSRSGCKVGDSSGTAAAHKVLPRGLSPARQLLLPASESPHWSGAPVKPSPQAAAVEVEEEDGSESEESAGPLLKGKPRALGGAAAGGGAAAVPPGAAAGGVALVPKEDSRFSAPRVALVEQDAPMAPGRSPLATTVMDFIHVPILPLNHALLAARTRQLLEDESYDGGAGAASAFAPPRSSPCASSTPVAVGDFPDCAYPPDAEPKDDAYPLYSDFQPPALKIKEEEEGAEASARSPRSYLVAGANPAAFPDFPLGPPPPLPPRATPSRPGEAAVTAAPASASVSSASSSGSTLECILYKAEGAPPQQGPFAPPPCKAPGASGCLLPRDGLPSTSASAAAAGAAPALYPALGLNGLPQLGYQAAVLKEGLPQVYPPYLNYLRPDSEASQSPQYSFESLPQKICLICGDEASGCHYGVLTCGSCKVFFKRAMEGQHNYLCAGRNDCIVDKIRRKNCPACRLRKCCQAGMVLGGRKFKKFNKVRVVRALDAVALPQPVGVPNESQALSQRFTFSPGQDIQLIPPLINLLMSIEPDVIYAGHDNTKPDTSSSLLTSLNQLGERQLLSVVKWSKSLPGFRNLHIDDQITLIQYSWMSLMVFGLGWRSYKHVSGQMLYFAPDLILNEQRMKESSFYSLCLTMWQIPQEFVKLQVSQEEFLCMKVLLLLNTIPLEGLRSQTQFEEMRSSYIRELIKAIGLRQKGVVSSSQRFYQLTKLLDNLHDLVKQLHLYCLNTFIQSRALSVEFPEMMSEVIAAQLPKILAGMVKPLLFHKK
Chain of Retinoic acid receptor RXR-alpha (Homo sapiens) (P19793 whole entry, looked up): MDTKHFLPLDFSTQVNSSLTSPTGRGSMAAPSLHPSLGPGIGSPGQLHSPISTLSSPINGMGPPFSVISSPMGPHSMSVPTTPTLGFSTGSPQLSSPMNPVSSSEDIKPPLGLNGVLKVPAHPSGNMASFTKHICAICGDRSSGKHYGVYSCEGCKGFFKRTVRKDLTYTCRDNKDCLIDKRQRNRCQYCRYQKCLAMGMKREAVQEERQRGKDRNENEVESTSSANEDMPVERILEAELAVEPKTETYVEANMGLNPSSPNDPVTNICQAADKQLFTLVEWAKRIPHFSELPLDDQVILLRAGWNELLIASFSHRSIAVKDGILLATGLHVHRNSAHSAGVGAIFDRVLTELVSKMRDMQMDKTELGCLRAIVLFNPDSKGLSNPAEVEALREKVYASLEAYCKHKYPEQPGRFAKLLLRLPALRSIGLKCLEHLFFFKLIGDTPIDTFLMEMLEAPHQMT
Chain of THRA (gene 7067) (P10827 whole entry, looked up, the tested form may be a part): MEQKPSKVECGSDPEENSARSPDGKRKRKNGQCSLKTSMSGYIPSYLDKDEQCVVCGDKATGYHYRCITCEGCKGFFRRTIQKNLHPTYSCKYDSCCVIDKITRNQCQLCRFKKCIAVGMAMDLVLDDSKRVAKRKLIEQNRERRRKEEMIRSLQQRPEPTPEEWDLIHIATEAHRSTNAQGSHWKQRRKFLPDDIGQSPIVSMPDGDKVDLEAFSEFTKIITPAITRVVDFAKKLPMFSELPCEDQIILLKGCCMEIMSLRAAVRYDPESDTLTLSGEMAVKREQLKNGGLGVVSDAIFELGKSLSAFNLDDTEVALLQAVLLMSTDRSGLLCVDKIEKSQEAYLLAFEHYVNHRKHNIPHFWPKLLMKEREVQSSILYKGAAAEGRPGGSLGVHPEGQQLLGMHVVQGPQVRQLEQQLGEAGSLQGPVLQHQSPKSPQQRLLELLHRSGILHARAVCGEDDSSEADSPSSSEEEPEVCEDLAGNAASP
T1 sequence (P63059 whole entry, looked up): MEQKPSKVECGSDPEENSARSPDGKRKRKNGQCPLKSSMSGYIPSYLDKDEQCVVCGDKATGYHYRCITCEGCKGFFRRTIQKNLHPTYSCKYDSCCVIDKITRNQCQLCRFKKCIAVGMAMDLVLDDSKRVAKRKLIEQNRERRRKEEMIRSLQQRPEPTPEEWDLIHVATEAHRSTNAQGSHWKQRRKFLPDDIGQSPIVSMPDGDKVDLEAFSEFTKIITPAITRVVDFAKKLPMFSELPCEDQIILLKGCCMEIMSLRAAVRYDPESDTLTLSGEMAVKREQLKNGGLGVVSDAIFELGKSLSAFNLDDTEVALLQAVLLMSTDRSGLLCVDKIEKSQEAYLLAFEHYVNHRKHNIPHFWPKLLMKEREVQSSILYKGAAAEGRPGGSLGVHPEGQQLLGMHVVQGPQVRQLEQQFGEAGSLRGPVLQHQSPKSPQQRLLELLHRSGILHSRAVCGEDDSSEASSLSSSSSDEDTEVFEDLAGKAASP
T1 sequence (P18113 whole entry, looked up): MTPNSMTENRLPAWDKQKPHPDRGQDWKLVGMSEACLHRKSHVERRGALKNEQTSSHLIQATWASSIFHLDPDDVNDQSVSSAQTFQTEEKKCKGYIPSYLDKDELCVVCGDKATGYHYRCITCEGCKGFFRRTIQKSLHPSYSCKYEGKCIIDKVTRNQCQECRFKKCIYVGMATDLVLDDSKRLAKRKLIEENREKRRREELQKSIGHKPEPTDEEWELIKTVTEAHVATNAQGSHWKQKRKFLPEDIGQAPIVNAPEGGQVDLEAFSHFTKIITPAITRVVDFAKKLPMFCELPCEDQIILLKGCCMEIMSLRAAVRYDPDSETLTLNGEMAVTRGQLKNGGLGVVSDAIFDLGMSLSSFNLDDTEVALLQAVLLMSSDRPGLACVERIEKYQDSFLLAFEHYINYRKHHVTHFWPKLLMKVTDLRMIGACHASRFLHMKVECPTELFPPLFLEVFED

In the case of `CC(=O)OCC(=O)[C@@]1(O)CC[C@H]2[C@@H]3CCC4=CC(=O)CC[C@]4(C)[C@H]3C(=O)C[C@@]21C`, the outcome (with PGR (gene 5241) [1]; in experiment [2]; in [3]; with PGR (gene 5241) [4]; with PGR (gene 5241) [5]; in experiment [6]) was inactive.

On to `C=C(NC(=O)C(=C)NC(=O)c1csc(C2=NC3c4csc(n4)C4NC(=O)c5csc(n5)C(C(C)(O)C(C)O)NC(=O)C5CSC(=N5)/C(=C/C)NC(=O)C(C(C)O)NC(=O)c5csc(n5)C3(CC2)NC(=O)C(C)NC(=O)C(=C)NC(=O)C(C)NC(=O)C(C(C)CC)NC2C=Cc3c(C(C)O)cc(nc3C2O)C(=O)OC4C)n1)C(N)=O` (stereo unspecified), for which the concentration at half-maximal activity (AC50) in experiment [7] is 2.47 µM (active). Besides, the outcome (in the experiment with THRA (gene 7067) [8]; in the experiment with THRB (gene 7068) [9]; in experiment [10]; in experiment [11]) was inactive.

For the compound `COC(=O)Nc1nc2ccc(S(=O)c3ccccc3)cc2[nH]1` (stereo unspecified), the outcome (in [12]; with THRA (gene 7067) [13]; in the experiment with THRB (gene 7068) [14]; in experiment [15]; in the experiment with THRB (gene 7068) [16]; in experiment [17]) was inactive. Also, the compound was classed as inactive in experiment [18], in [19], in experiment [20] and in experiment [21].

As usually defined, the AC50 is the midpoint of the concentration-response curve, whichever way the signal moves.

The values above are taken from PubChem BioAssay (EPA / NIEHS).
